Results: PubChem BioAssay AID620 (Sanford-Burnham Center for Chemical Genomics, 2007)
The whole screen tested about 87,000 compounds, of which about 360 (0.41%) were called active. Rule as the data show it: active = cytotoxicity above about 50%; inactive = the rest. What follows is part of a selection rich in actives, with near analogues and random picks from the rest.

Test: cytotoxicity in HT1080 fibrosarcoma cells, cell-based, fluorescence readout (AID 620);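 also: cells exposed to compound overnight then 4 h with Alamar Blue; 0% = vehicle DMSO and 100% = killing control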
Conditions: HT1080 viability, at 10 µM, stronger effect = higher value

Row | SMILES | cytotoxicity
1 | COc1ccc(OC)c(Nc2nc(N)nc(-c3cc4ccccc4o3)n2)c1 | 4.8% (inactive)
2 | CN(C)c1ccc(-c2nn3c(-c4ccncc4)nnc3s2)cc1 | 0.5% (inactive)
3 | Cc1ccc(S(=O)(=O)NCc2cccnc2)s1 | -11.9% (inactive)
4 | COc1ccc(-c2cnc3nc[nH]c(=O)c3n2)cc1 | -12.3% (inactive)
5 | CCOC(=O)CS(=O)(=O)c1nc(-c2ccccc2)cc(C(F)(F)F)n1 | 8.3% (inactive)
6 | Cc1nnc(SCC(=O)Nc2cc(C(F)(F)F)ccc2N2CCOCC2)o1 | 7% (inactive)
7 | N#CC1=C2SCC(O)(c3ccccc3)N2C(=O)CC1c1ccccc1 (configuration not stated) | 63.1% (active)
8 | CCCCCCn1c2c(c(=N)c3c1CCC3)CCC2 | 12.4% (inactive)
9 | COc1ccccc1N1CCN(Cc2nc(N)nc(Nc3ccc(C)cc3)n2)CC1 | -2.7% (inactive)
10 | COC(=O)C1=C(COc2ccccc2)NC(=O)NC1c1ccc2ccccc2c1 (configuration not stated) | -5.7% (inactive)
11 | Cn1c(=N)n(CC(O)c2ccco2)c2ccccc21 (configuration not stated) | -14.7% (inactive)
12 | O=C(Nc1ccc(N2CCN(Cc3ccccc3)CC2)cc1)c1ncn[nH]1 | -2.9% (inactive)
13 | CCOc1ccc(-c2cc(C(=O)O)c3ccccc3n2)cc1 | 23.3% (inactive)
14 | O=C(O)C1CC=CCC1C(=O)N1CCc2ccccc21 (configuration not stated) | -3.6% (inactive)
15 | Cc1cccc2cc(C#N)c(SCC(=O)N3CCC(C)CC3)nc12 | -4.3% (inactive)
16 | OCCc1ccc(-c2ccc(Cl)cc2)o1 | 0.4% (inactive)
17 | O=C(NC1=NCCS1)c1ccncc1 | -1.5% (inactive)
18 | Cc1ccc(NC(=O)Cn2nnc(-c3ccccc3NC(=O)c3cccs3)n2)cc1 | 61.8% (active)
19 | CS(=O)(=O)N(CC(=O)N1CCCCC1)c1sc2c(c1C#N)CCCC2 | 15.6% (inactive)
20 | Cc1nn(-c2ccccc2)c(N2CCCC2)c1/C=N/n1cnc2scc(-c3ccccc3)c2c1=O | -0.7% (inactive)
21 | O=C(Nc1ccc(N2CCN(C(=O)c3ccc(Cl)cc3)CC2)cc1)c1cc2ccccc2o1 | 7% (inactive)
22 | O=C(CN(C1CCCCC1)S(=O)(=O)c1ccccc1)NCc1cccnc1 | 1.3% (inactive)

Row | SMILES | cytotoxicity
23 | CSc1nc(-c2ccccc2)nc2[nH]ccc(=O)c12 | 8.6% (inactive)
24 | COc1ccccc1NC1=NC(C)(C)N=C(N)N1 | -26.5% (inactive)
25 | COc1ccc(-c2cc(-c3cccs3)c(C#N)c(SCC(=O)NCc3ccccc3)n2)cc1 | -5.2% (inactive)
26 | CCOc1ccc(S(=O)(=O)N2CCN(C)CC2)c(C)c1C | 11.2% (inactive)
27 | CC(=O)Nc1ccccc1-c1nn[nH]n1 | -11.5% (inactive)
28 | C=CS(=O)(=O)c1ccc(Oc2ccc(S(=O)(=O)C=C)cc2)cc1 | 76.4% (active)
29 | COc1ccc(OC)c(-n2nnnc2SCC(=O)Nc2ccc(C(=O)N3CCCCC3)cc2)c1 | -11.6% (inactive)
30 | Cc1cc(NC(=O)CSc2nnc(-c3cccnc3)n2C)no1 | -4.9% (inactive)
31 | Nc1ccc(Br)c2c1C(=O)c1ccccc1C2=O | -18.1% (inactive)
32 | CCN1/C(=C/c2ccc3ccccc3[n+]2CC)C=Cc2ccccc21 | 54.3% (active)
33 | CCC(C)(C)NC(=O)CN(C(=O)CCC(=O)Nc1cc(C)ccn1)c1ccc2c(c1)OCO2 | -1.1% (inactive)
34 | COc1ccc(-c2cc(C(F)(F)F)nc(S(C)(=O)=O)n2)cc1 | 11.7% (inactive)
35 | CCOC(=O)C1CCN(C(=O)Nc2ccc3nc(C)c(C)nc3c2)CC1 | 2.9% (inactive)
36 | CCn1c(=O)n(CC)c2cc(S(=O)(=O)N3CCc4ccccc43)ccc21 | 71.3% (active)
37 | CC(C)(C)c1ccc(C(=O)Nc2cnccn2)cc1 | -0.1% (inactive)
38 | O=C(c1ccc(Cl)c(S(=O)(=O)NCc2ccco2)c1)N1CCN(c2ccccc2F)CC1 | 5.8% (inactive)
39 | CCc1cccc(CC)c1NC(=O)CSc1nnc(C(C)C)n1CC | 0.9% (inactive)
40 | CCCCNC(=O)c1ccc2c(c1)N(CC)C(=O)c1ccccc1S2(=O)=O | -4.4% (inactive)
41 | Cc1c(C(=O)OC2CCCCC2)[nH]c2c1C(=O)CC(C)(C)C2 | -1.3% (inactive)
42 | O=C(CCNS(=O)(=O)c1ccccc1F)NCc1ccc2c(c1)OCO2 | -0.4% (inactive)
43 | CN1CCN(CCCN2c3ccccc3Sc3ccc(Cl)cc32)CC1 | 6% (inactive)
44 | CC(C)C[C@H](NC(=O)N1CCN(c2ccccc2)CC1)C(=O)O | 6.2% (inactive)

Row | SMILES | cytotoxicity
45 | CCCCCc1ccc(-c2ccc(=O)[nH]n2)cc1 | 15.3% (inactive)
46 | CN1CCC(N(C)C(=O)c2ccccc2Nc2ccc(SC(F)F)cc2)CC1 | 5.3% (inactive)
47 | COc1ccc2nc(NC(=O)c3cc(C)oc3C)sc2c1 | -5.9% (inactive)
48 | CCOC(=O)C1Cc2ccccc2CN1 (configuration not stated) | -7.6% (inactive)
49 | O=C(Nc1ccc2c(c1)OCO2)OCc1ccccc1 | 13.2% (inactive)
50 | CCn1c(=O)n(CC)c2cc(S(=O)(=O)N3CCC(c4ccccc4)CC3)ccc21 | -6.5% (inactive)
51 | Cc1ccc(S(=O)(=O)N(C)c2ccc(OCC(=O)OCc3c(C)noc3C)cc2)cc1 | 11.5% (inactive)
52 | CCOC(=O)c1[nH]c(C)c(C(=O)Nc2ccc(C)cc2C)c1C | 52.7% (active)
53 | Brc1ccc(C2=Nn3c(nnc3-c3n[nH]c4c3CCC4)SC2)cc1 | 56.3% (active)
54 | O=C(NCC(c1cccs1)N1CCOCC1)c1ccc(Cl)s1 (configuration not stated) | 62.9% (active)
55 | CCCCOC(=O)c1ccc(NC(=O)CSc2nncn2C)cc1 | 61.2% (active)
56 | O=C(CSc1nc2ncc(Br)cc2[nH]1)Nc1ccc2c(c1)OCO2 | 2.1% (inactive)
57 | COC(=O)COc1ccc(S(=O)(=O)Nc2cc(OC)ccc2OC)cc1 | 2.6% (inactive)
58 | Fc1ccc(Br)cc1C1C=C(c2ccc(Br)s2)Nc2ncnn21 (configuration not stated) | 62.6% (active)
59 | O=C1NC(c2cccs2)Nc2ccccc21 (configuration not stated) | 10.2% (inactive)
60 | Cc1cccc(N(C)C(=O)COc2cc(=O)n(C)c3ccccc23)c1 | 2% (inactive)
61 | OC(CNCCc1ccccc1)c1ccccc1 (configuration not stated) | -2.3% (inactive)
62 | C[C@@H](NC(=O)c1coc(=O)c(Br)c1)c1ccccc1 | 2.9% (inactive)
63 | CCCCOc1ccc(Br)cc1/C(C)=N/NC1=NCCN1 | 65.1% (active)
64 | Cc1cc(NC(=O)C2CC(c3ccc(Cl)cc3)=NO2)no1 (configuration not stated) | -7.6% (inactive)
65 | COc1cccc(C2C(C(N)=O)=C(C)Nc3nc(CCCO)nn32)c1OC (configuration not stated) | 1% (inactive)
66 | COc1cc(NC(=O)COc2ccc(F)cc2)nc(OC)n1 | 5% (inactive)

Row | SMILES | cytotoxicity
67 | COc1ccccc1NS(=O)(=O)c1ccc(Cl)cc1 | 11.9% (inactive)
68 | COc1ccc(OC)c(N2CC(O)=C(c3nc4ccccc4s3)C2=N)c1 | -5.7% (inactive)
69 | CNC(=O)CN1C(=O)CSc2ncccc21 | -11.8% (inactive)
70 | COc1ccc(C2C3=C(CC(C)(C)CC3=O)Oc3ncn(CCCn4ccnc4)c(=N)c32)cc1 (configuration not stated) | 20.5% (inactive)
71 | FC(F)(F)c1cc(-c2ccco2)nc(-n2cnc3ccccc32)n1 | -14.2% (inactive)
72 | Cc1ccc(-c2csc3ncnc(NCCN4CCOCC4)c23)cc1 | -10.9% (inactive)
73 | CN1/C(=C\C(=O)C(F)F)C(C)(C)c2ccccc21 | -3.2% (inactive)
74 | CCOc1ccc(N(CC(=O)Nc2ccccc2C)S(=O)(=O)c2c(C)noc2C)cc1 | 54.9% (active)
75 | CCOC(=O)N1CCN(C(=O)c2ccccc2Oc2ccccc2)CC1 | 3.5% (inactive)
76 | O=C(CSc1ncn(-c2ccccc2)n1)c1cccs1 | -3.1% (inactive)
77 | COc1ccc2c(Cl)c(-c3nnc4n3CCCCC4)sc2c1 | -8.8% (inactive)
78 | COc1ccc(S(=O)(=O)N2N=C(C)Oc3ccccc3C2=O)cc1 | 60.3% (active)
79 | COc1cc2[nH]cc(C(=O)NCCc3ccccc3)c(=O)c2cc1OC | 5.3% (inactive)
80 | COc1cc(OC)cc(C(=O)Nc2nc3ccccc3[nH]2)c1 | -1.1% (inactive)
81 | O=S(=O)(c1ccc2c(c1)C(=NO)c1cc(S(=O)(=O)N3CCCCC3)ccc1-2)N1CCCCC1 | 102% (active)
82 | Cc1cccc(NC(=S)N2N=CCC2c2ccccc2)c1 (configuration not stated) | -1.4% (inactive)
83 | COc1cccc(NC(=O)CC2C(=O)NC3CCCCC3N2C(=O)c2ccc(F)cc2)c1 (configuration not stated) | -16.2% (inactive)
84 | O=C(NCc1ccc2c(c1)OCO2)c1ccc(CN2CCOCC2)cc1 | -0.5% (inactive)
85 | Cc1cc(C)c2c(c1)cc(C)c1nnc(SCC(=O)Nc3cc(C)on3)n12 | 20.3% (inactive)
86 | Cc1ccc(-n2c(SCC(=O)OC(C)C)nnc2-c2cnccn2)cc1 | 0.6% (inactive)
87 | COC(=O)c1ccc(NC(=O)COc2ccc(S(=O)(=O)N3CCCCC3)cc2)cc1 | -6.1% (inactive)
88 | O=C(Nc1cc(Cl)ccc1O)C1CCCO1 (configuration not stated) | -2.4% (inactive)

Row | SMILES | cytotoxicity
89 | Cc1ccc(-c2noc(CCC(=O)NCc3ccco3)n2)cc1 | 64% (active)
90 | COc1ccccc1CNC(=O)C(=O)NCC1CCCO1 (configuration not stated) | 0.9% (inactive)
91 | COc1ccc2c(c1)sc1nc(-c3ccccc3)cn12 | 75.6% (active)
92 | Cc1c(C(=O)OCC2CCCO2)[nH]c2c1C(=O)CC(c1ccc(N(C)C)cc1)C2 (configuration not stated) | -2.7% (inactive)
93 | COc1cc(-c2noc(CCCC(=O)NCc3ccccc3)n2)cc(OC)c1OC | 6.8% (inactive)
94 | CCCCCCSc1cc(C)nc2ncnn12 | -4.5% (inactive)
95 | COc1ccc(NC(=O)c2oc3ccccc3c2NC(=O)COc2ccccc2OC)c(OC)c1 | -4.5% (inactive)
96 | COc1ccc(Nc2nc(C)cc(C)c2C(N)=O)cc1 | 3.9% (inactive)
97 | N#Cc1cn(CCCOc2ccccc2)c2ccccc12 | 24.2% (inactive)
98 | CCN1CCCC1CNC(=O)CN1C(=O)COc2ccc(C)cc21 (configuration not stated) | -4.1% (inactive)
99 | Cc1cccc(N2CCN(C(=O)c3ccc(CS(=O)(=O)c4ccccc4C)o3)CC2C)c1 (configuration not stated) | 51.2% (active)
100 | Cc1nc2c(sc3nc4c(cc32)COC(C)(C)C4)c(=O)n1CC(=O)NCc1ccco1 | 55.6% (active)
101 | COc1cccc(OCCSc2nnc3sc4ccccc4n23)c1 | 12.4% (inactive)
102 | O=C(NCC(c1ccc(F)cc1)N1CCOCC1)c1ccc(Br)o1 (configuration not stated) | -5.4% (inactive)
103 | CCCCN1Cc2cc(C(=O)c3cc(F)ccc3O)cnc2NC1=O | -2.9% (inactive)
104 | COc1cccc(C2=NOC(C(=O)NCc3ccc(F)cc3)C2)c1 (configuration not stated) | -1.1% (inactive)
105 | CC1=NN(S(=O)(=O)c2ccc(F)cc2)C(=O)c2ccccc2O1 | 0.4% (inactive)
106 | CCCCn1c(SCC(=O)N2CCC(C)CC2)nc2cc(S(N)(=O)=O)ccc21 | 27.9% (inactive)
107 | COc1cc([C@@H]2c3cc4c(cc3[C@H](O)[C@H]3COC(=O)[C@H]23)OCO4)cc(OC)c1OC | 68.5% (active)
